# From PubChem BioAssay
# Inconclusive results are not listed. Active and inactive are the calls of the source. Unless noted, no stated cut-off is given here; in the data, active means inhibition above about 80%; inactive means the rest.
# How the values were obtained:
# [1] = viability loss in pontine glioma line – cell-based, SU-DIPG-XIII, MIPE5.0, CellTiter-Glo, qHTS, dose response (AID 1347064; cut-off not given, nearly all actives have AC50 up to about 23 µM;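 on AC50: cells exposed to compound for 48 hours before the viability read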); conditions: CellTiter-Glo ATP luminescence
# [2] = viability loss in pontine glioma line – cell-based, SU-DIPG-XXV, MIPE5.0, CellTiter-Glo, qHTS, dose response (AID 1347065; cut-off not given, nearly all actives have AC50 up to about 26 µM;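 further: cells exposed to compound for 48 hours before ATP readout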); conditions: CellTiter-Glo ATP luminescence
# [3] = growth inhibition of DIPG cells – cell-based, MIPE5.0 library, qHTS (AID 1347068; cut-off not given, nearly all actives have IC50 up to about 30 µM;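 on IC50: cells exposed to compound for 48 hours before viability readout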); conditions: SU-DIPG-XXV viability
# [4] = viability loss with induced miR-34 in A549 – imaging, A549 dox-inducible miR-34, nuclei and caspase counts, primary screen (AID 1347080;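 active means compounds whose cell count with miR-34 switched on is under 0.7 times the count with it off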); conditions: A549 miR-34 inducible, Hoechst nuclei count, 48 h
# [5] = MELAS cybrid and Rieske KO viability enhancers – cell-based, MELAS cybrids, Rieske KO mouse fibroblasts, CellTiter-Glo, primary screen (AID 1508586;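 active means mean z-score across replicates of 1.96 or higher in either the MELAS or the Rieske mutant cell line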;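 further: z relative to plate mean and SD of compound and empty wells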); conditions: low glucose
# [6] = JHH-DIPG-1 glioma cell viability, MIPE5.0 library, CellTiter-Glo luminescence, qHTS (AID 1347067; cut-off not given, nearly all actives have AC50 up to about 26 µM;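 further: cells exposed to compound for 48 hours before readout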); conditions: JHH-DIPG-1 glioma viability, CellTiter-Glo ATP luminescence
# [7] = growth inhibition, single agent or in combination, cell-based, chromothripsis tumors, cisplatin or BGB combos (AID 1671449); conditions: LFS_MB_P medulloblastoma cells;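 further: cells exposed for 96 hours; 0% = vehicle DMSO and 100% = killing by high DMSO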
# [8] = growth inhibition, single agent and combos, cell-based, chromothripsis tumors, cisplatin or BGB combos (AID 1671450); conditions: HDN33 neuroblastoma cells, stronger effect = higher value;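 further: cells exposed to compound for four days; 0% = vehicle DMSO and 100% = cell killing by high DMSO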
# [9] = growth inhibition, single agents and combos, ICB984, cell-based, cisplatin or BGB combos, synergistic combos for chromothripsis tumors (AID 1671451; call rule not given here;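 further: cells exposed for 96 hours before readout; 0% = vehicle DMSO and 100% = killing by high DMSO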); conditions: ICB984 medulloblastoma cells, drug combinations, stronger effect = higher value
# [10] = growth inhibition, single agents and combos, LFS_MB_1R, cell-based, cisplatin or BGB combos, synergistic combos for chromothripsis tumors (AID 1671452); conditions: LFS_MB_1R medulloblastoma cells, stronger effect = higher value;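 further: cells exposed for 96 hours before readout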
# [11] = growth inhibition, single agents and combos, HTB85, cell-based, BGB or cisplatin IC20 combos, synergistic combos for chromothripsis tumors (AID 1671453); conditions: HTB85 osteosarcoma cells, drug combinations, stronger effect = higher value;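 further: cells exposed for 96 hours before readout; 0% = vehicle DMSO and 100% = high DMSO killing control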
# [12] = growth inhibition, single agents and combos, CRL2098, cell-based, BGB or cisplatin IC20 combos, synergistic combos for chromothripsis tumors (AID 1671454); conditions: CRL2098 osteosarcoma cells, drug combinations, stronger effect = higher value;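 further: cells exposed for 96 h before readout; 0% = vehicle DMSO and 100% = killing by high DMSO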
# [13] = growth inhibition, single agents and combos, HD-MB03, cell-based, BGB or cisplatin IC20 combos, synergistic combos for chromothripsis tumors (AID 1671455; in the data active means inhibition above about 83%;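 further: 0% = vehicle DMSO and 100% = high DMSO as cytotoxic control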); conditions: HD-MB03 medulloblastoma cells, stronger effect = higher value
# [14] = growth inhibition, single agents and combos, UWB1.289, cell-based, BGB or cisplatin combos, synergistic combos for chromothripsis tumors (AID 1671456); conditions: UWB1.289 ovarian carcinoma cells, stronger effect = higher value;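 further: cells exposed to compound for four days; 0% = vehicle DMSO and 100% = killing by high DMSO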
# [15] = growth inhibition, single agents and combos, LFS_MB_2R, cell-based, cisplatin combos, synergistic combos for chromothripsis tumors (AID 1671457); conditions: LFS_MB_2R medulloblastoma cells, stronger effect = higher value;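 further: cells exposed to compound for four days before readout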
# [16] = growth inhibition, MDA-MB-436, cell-based, BGB or cisplatin combos, synergistic combos for chromothripsis tumors (AID 1671458; call rule not given here;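 further: cells exposed for 96 hours; 0% = vehicle DMSO and 100% = killing by high DMSO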); conditions: MDA-MB-436 breast carcinoma growth inhibition, drug combinations, stronger effect = higher value
# [17] = UWB1.289_BRCA1 ovarian cancer growth, cell-based, BGB or cisplatin combinations (AID 1671459); conditions: UWB1.289 BRCA1 ovarian carcinoma, drug combinations, stronger effect = higher value
# [18] = drug combination toxicity in non-malignant astrocytes – cell-based, BGB or cisplatin IC20 combos, cytotoxicity control for chromothriptic childhood tumor combination screen (AID 1671460); conditions: Human astrocytes, viability inhibition, drug combinations, at 0.5 µM, stronger effect = higher value;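 further: cells exposed to compounds for 96 hours before viability readout; 0% = vehicle and 100% = killing control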
# [19] = BT084 cell growth, single and combined drugs, ICGC_MB145, cisplatin and BGB IC40 combos (AID 1671461); conditions: BT084 medulloblastoma cells, drug combinations, stronger effect = higher value;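 further: cells exposed to drugs for 96 hours; 0% = vehicle DMSO and 100% = high DMSO full killing control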
# [20] = RCMB18 cell growth, single agent and combined, cisplatin and BGB IC40 combos (AID 1671462); conditions: RCMB18 medulloblastoma cells, stronger effect = higher value;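 further: cells exposed to compound for four days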
# [21] = CRL1545 cell growth, single agent and combined, cisplatin and BGB IC20 combos (AID 1671464); conditions: CRL1545 osteosarcoma cells, stronger effect = higher value;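 further: cells exposed to compound for 96 hours before readout; 0% = vehicle DMSO and 100% = high DMSO killing control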
# [22] = growth inhibition of DIPG cells – cell-based, MIPE4.0 library, CellTiter-Glo luminescence, qHTS (AID 1347066; cut-off not given, nearly all actives have AC50 up to about 30 µM;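 further: cells exposed to compound for 48 hours before readout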); conditions: SU-DIPG-VI viability, CellTiter-Glo ATP luminescence
# [23] = stronger effect = lower value, cell number ratio, induced over uninduced
# [24] = measured here: relative caspase fold change +Dox/-Dox
# [25] = measured here: total cells with miR-34 induction, stronger effect = lower value
# [26] = measured here: total cells without miR-34 induction
# [27] = MELAS cybrid survival, CellTiter-Glo 48 h, stronger effect = higher value
# [28] = Rieske KO mouse fibroblast survival, CellTiter-Glo 72 h
# [29] = measured here: combination with BGB IC40, at 0.05 µM
# [30] = measured here: with BGB IC20 combination, at 0.5 µM
# [31] = measured here: with cisplatin IC20 combination, at 0.5 µM
# [32] = measured here: combination with cisplatin, at 0.5 µM
# [33] = measured here: combination with cisplatin, at 5 µM
smiles,measurement,setting,value
O=C(NNc1ccccc1)c1ccncc1,outcome,[1],inactive
same,outcome,[2],inactive
same,outcome,[3],inactive
same,fold change,[4]; [23],0.922 (inactive)
same,fold change,[4]; [24],0.452
same,cell count,[4]; [25],7960
same,cell count,[4]; [26],8630
same,z-score,[5]; [27],-0.433 (inactive)
same,z-score,[5]; [28],-1.65
Nc1nccc(-c2c(-c3ccc(F)cc3)ncn2C2CCCCC2)n1,outcome,[1],inactive
same,outcome,[6],inactive
same,outcome,[3],inactive
C=C1[C@H](OC(=O)/C=C(\C)CC)C[C@@H](C(C)C)[C@@H]2[C@H]([C@@H](C)OC(C)=O)C(=O)C[C@@H]12,AC50,[1],18.6 µM (active)
same,AC50,[6],18.6 µM (active)
same,outcome,[3],inactive
c1cc(Nc2cc(C3CC3)[nH]n2)nc(Nc2ccc3nc[nH]c3c2)n1,AC50,[1],0.468 µM (active)
same,AC50,[2],0.59 µM (active)
same,AC50,[6],0.742 µM (active)
same,IC50,[3],1.48 µM (active)
same,inhibition,"[7]; at 0.5 µM, stronger effect = higher value",-28.9% (inactive)
same,inhibition,"[7]; measured here: combination with BGB IC20, at 0.005 µM",-28.7%
same,inhibition,"[7]; measured here: combination with BGB IC40, at 0.005 µM",66.9%
same,inhibition,[7]; [29],3.2%
same,inhibition,"[7]; measured here: combination with cisplatin, at 0.5 µM, stronger effect = higher value",-45.7%
same,inhibition,"[7]; measured here: combination with cisplatin, at 5 µM, stronger effect = higher value",97.7%
same,inhibition,"[8]; BGB combo, at 5 µM",80.3%
same,inhibition,[8]; at 0.5 µM,13.6% (inactive)
same,inhibition,"[8]; cisplatin combo, at 5 µM",56.8%
same,inhibition,[8]; [30],15.5%
same,inhibition,[8]; [31],11.8%
same,inhibition,"[8]; single agent, at 5 µM",65%
same,inhibition,"[9]; BGB IC20 combo, at 0.005 µM",91.8%
same,inhibition,"[9]; BGB IC40 combo, at 0.005 µM",91.5%
same,inhibition,"[9]; BGB IC40 combo, at 0.05 µM",101%
same,inhibition,[9]; at 0.5 µM,-13.7% (inactive)
same,inhibition,"[9]; cisplatin combo, at 0.05 µM",102%
same,inhibition,"[9]; cisplatin combo, at 0.5 µM",-28%
same,inhibition,"[9]; cisplatin combo, at 5 µM",-12.8%
same,inhibition,"[9]; measured here: 5 uM single agent, at 5 µM",-7.27%
same,inhibition,[10]; at 0.5 µM,96.2% (active)
same,inhibition,[10]; [29],10.7%
same,inhibition,[10]; [32],97.7%
same,inhibition,[10]; [33],98.3%
same,inhibition,[11]; at 0.5 µM,92.1% (active)
same,inhibition,"[11]; measured here: with BGB IC20, at 0.5 µM",97.4%
same,inhibition,"[11]; measured here: with BGB IC20, at 5 µM",98.4%
same,inhibition,"[11]; measured here: with cisplatin IC20, at 0.5 µM",83.5%
same,inhibition,"[11]; measured here: with cisplatin IC20, at 5 µM",99.3%
same,inhibition,"[11]; single agent, at 5 µM",99.5%
same,inhibition,[12]; at 0.5 µM,28.9% (inactive)
same,inhibition,"[12]; measured here: combination with BGB at IC20, at 0.5 µM",57.3%
same,inhibition,"[12]; measured here: combination with cisplatin at IC20, at 0.5 µM",27.4%
same,inhibition,[13]; at 0.5 µM,31.9% (inactive)
same,inhibition,"[13]; measured here: combo with BGB at IC20, at 0.5 µM",43.7%
same,inhibition,"[13]; measured here: combo with cisplatin at IC20, at 0.5 µM",6.87%
same,inhibition,[14]; at 0.5 µM,67.4% (inactive)
same,inhibition,"[14]; measured here: inhibition with BGB combination, at 0.05 µM",37.1%
same,inhibition,"[14]; measured here: inhibition with cisplatin combination, at 0.05 µM",-9.86%
same,inhibition,[15]; at 0.5 µM,80.7% (active)
same,inhibition,[15]; [32],87.3%
same,inhibition,[15]; [33],91.1%
same,inhibition,[16]; at 0.5 µM,23.1% (inactive)
same,inhibition,"[16]; measured here: BGB combination, at 0.5 µM",22.4%
same,inhibition,"[16]; measured here: BGB combination, at 5 µM",75.1%
same,inhibition,"[16]; measured here: cisplatin combination, at 0.5 µM",5.08%
same,inhibition,"[16]; measured here: cisplatin combination, at 5 µM",88.8%
same,inhibition,"[17]; BGB combination, concentration series, at 5 µM",73.5%
same,inhibition,[17]; at 0.5 µM,79.3% (inactive)
same,inhibition,"[17]; cisplatin combination, concentration series, at 5 µM",72.2%
same,inhibition,[18],14.6% (inactive)
same,inhibition,[18]; measured here: combo with BGB IC20,33.6%
same,inhibition,[18]; measured here: combo with cisplatin IC20,-4.62%
same,inhibition,[19]; at 0.5 µM,44.8% (inactive)
same,inhibition,"[19]; cisplatin combination, at 0.5 µM",31.8%
same,inhibition,"[19]; cisplatin combination, at 5 µM",-81%
same,inhibition,"[19]; measured here: BGB IC40 combination 0.05 uM, at 0.05 µM",-10.1%
same,inhibition,"[19]; single agent, at 5 µM",22.9%
same,inhibition,[20]; at 0.5 µM,73.8% (inactive)
same,inhibition,"[20]; cisplatin combo, at 5 µM",83.5%
same,inhibition,"[20]; measured here: BGB IC40 combination, at 0.05 µM",22.4%
same,inhibition,[20]; [32],76.4%
same,inhibition,"[20]; single agent, at 5 µM",84.3%
same,inhibition,[21]; at 0.5 µM,-7.32% (inactive)
same,inhibition,[21]; [30],-9.54%
same,inhibition,[21]; [31],-7.92%
same,inhibition,"[21]; single agent, at 0.05 µM",-26.3%
same,inhibition,"[21]; single agent, at 5 µM",81.3%
COc1cc(N2CCN(C)CC2)ccc1Nc1nccc(-c2cn(C)c3cnccc23)n1,AC50,[1],10.5 µM (active)
same,AC50,[2],13.2 µM (active)
same,AC50,[6],18.6 µM (active)
same,outcome,[3],inactive
same,fold change,[4]; [23],0.785 (inactive)
same,fold change,[4]; [24],1.02
same,cell count,[4]; [25],4990
same,cell count,[4]; [26],6360
same,z-score,[5]; [27],1.95 (inactive)
same,z-score,[5]; [28],-5.23
CN(C)S(=O)(=O)c1ccc2c(c1)C(=Cc1cc3c([nH]1)CCCC3)C(=O)N2,outcome,[1],inactive
same,outcome,[22],inactive
